Compounds with a hit are over-represented: about 4.2% of the library has one in this group of screens.
GDH-TPI inh: inhibits GDH-TPI coupling enzymes, artifact for Mtb FBA screen; GDH-TPI coupled enzyme counterscreen, NADH absorbance; inhibition, % at 4.8 µM; actives 1.2% (n = 360,000);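 further: 0% = DMSO wells and 100% = wells lacking the enzyme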
RecA intein inh: Mtb RecA intein splicing inhibition. P9WHJ3. AID 2221. inhibition, % (test concentration not listed). actives 0.75% (n = 290,000). cell-free RecA intein splicing, fluorescence; in the data active means inhibition above about 30%; inconclusive means no clear call, values can overlap the other calls;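 further: 0% = vehicle wells and 100% = reference inhibitor control wells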
Target sequence (P9WHJ3 whole entry, looked up): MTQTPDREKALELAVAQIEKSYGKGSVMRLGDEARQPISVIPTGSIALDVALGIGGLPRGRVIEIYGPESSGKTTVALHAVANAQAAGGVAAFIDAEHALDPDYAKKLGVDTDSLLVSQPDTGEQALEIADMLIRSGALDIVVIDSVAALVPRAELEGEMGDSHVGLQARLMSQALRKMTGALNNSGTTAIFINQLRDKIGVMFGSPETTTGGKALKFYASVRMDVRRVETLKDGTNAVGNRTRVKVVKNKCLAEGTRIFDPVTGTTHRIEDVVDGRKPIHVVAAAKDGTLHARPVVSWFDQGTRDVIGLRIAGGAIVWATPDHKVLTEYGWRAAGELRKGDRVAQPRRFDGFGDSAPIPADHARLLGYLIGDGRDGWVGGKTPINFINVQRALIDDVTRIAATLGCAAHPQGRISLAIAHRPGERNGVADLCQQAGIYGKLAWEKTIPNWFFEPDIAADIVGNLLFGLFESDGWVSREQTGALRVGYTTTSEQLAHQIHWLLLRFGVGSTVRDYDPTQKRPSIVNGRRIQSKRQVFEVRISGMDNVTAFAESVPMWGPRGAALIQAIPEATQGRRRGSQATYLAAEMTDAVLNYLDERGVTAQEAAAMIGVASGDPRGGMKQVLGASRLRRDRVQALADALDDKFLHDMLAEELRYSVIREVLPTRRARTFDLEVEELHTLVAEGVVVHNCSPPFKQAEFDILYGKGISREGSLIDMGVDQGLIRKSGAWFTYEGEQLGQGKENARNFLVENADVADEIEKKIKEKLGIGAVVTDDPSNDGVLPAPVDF
FBA Mtb inh: inhibitors of M. tuberculosis fructose-bisphosphate aldolase | inhibition, % at 1 µM | AID 588726 | P9WQA3 | purified M. tuberculosis FBA, fluorescence read-out | actives 2.3% (n = 360,000); in the data active means inhibition above about 27%;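 further: 0% = vehicle and 100% = reference inhibitor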
Mtb bLac sens: beta-lactam sensitization of Mtb H37Rv; inhibition, % at 25 µM; M. tuberculosis H37Rv growth with meropenem, percent inhibition; AID 434955; actives 0.27% (n = 330,000); call rule not given here;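 further: growth measured after seven days incubation then overnight dye step; 0% = bacteria only wells and 100% = bacteria with antibiotic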
CCHF vOTU inh: blocks the CCHF virus ovarian tumor domain protease. inhibition, % at 11.5 µM. CCHFV vOTU protease, Pep-AMC fluorescence. actives 0.55% (n = 370,000); further: 0% = vehicle wells with enzyme and 100% = no enzyme wells
An asterisk follows results filed as active; i = inactive; u = inconclusive; x = no result given; + = active, no number. Unless noted, no stated cut-off is given here; in the data, active means inhibition above about 30%; inactive means the rest.

SMILES	GDH-TPI inh	RecA intein inh	FBA Mtb inh	Mtb bLac sens	CCHF vOTU inh
CCC1(C)Cc2ccccc2-c2nc(NCCO)n(-c3ccccc3)c(=O)c21 (configuration not stated)	13	2	176*	-19	-157
O=C(N=Nc1c(O)[nH]c2ccc(Br)cc12)c1ccco1	39*	x	-3	x	5
Cc1cccc(-n2c(=O)c(C#N)cc3c(=O)n4ccccc4nc32)c1	5	i	+	5	-127
N#C/C(=N\Nc1ccc(Cl)cc1)C(=O)c1ccccc1	31*	7	-18	-3	4
C#CC1c2ccccc2CCN1CC=C (configuration not stated)	x	x	x	x	0
COc1ccc(-c2ccnc3nc(N4CCOCC4)nn23)cc1	34*	-8	84*	5	-115
S=C(Nc1cccc(Cl)c1)OC1CCC12CCC(c1ccccc1)CC2 (configuration not stated)	x	x	x	x	12
COC(=O)c1c(C)oc2ccc(N(C(=O)c3ccncc3)S(=O)(=O)c3ccc4ccccc4c3)cc12	5	38*	0	7	-6
CC1=CC=CN2C1=NC(=O)CC2(C)C(=O)N(CC(=O)NC1CCCC1)c1cc(C)cc(C)c1 (configuration not stated)	7	3	174*	-1	-104
C/C(=N\NC(=O)c1cccc(S(=O)(=O)N2CCOCC2)c1)c1ccc(C)cc1	-8	x	-1	0	20
CCCn1nc2cc(C(=O)N(CC)c3ccc(OC)cc3)ccc2c1OCC	0	-5	40*	-1	-45
O=c1[nH]c2ccccc2nc1/C=C/c1ccc(F)cc1	8	1	9	4	-3
CCCCN1C(=O)C(NC(C)=O)c2cc(Br)ccc21 (configuration not stated)	2	-4	-2	-4	5
CCCNC(=O)C12CCC(C)(c3nc4cc(C)c(C)cc4nc31)C2(C)C (configuration not stated)	55*	4	2	-1	11
O=C(NCCNc1ccnc2cc(Cl)ccc12)c1ccccc1F	43*	0	6	0	-1
O=c1c(Cl)c(Cl)cnn1Cc1ccc(F)cc1	7	35*	-3	97	-10
Cc1c(O)ccc(C(=O)COc2ccc(F)cc2)c1O	32*	0	-2	-4	4
Cc1ccc(-n2c(O)c(/C=N/N3CCOCC3)c(=O)[nH]c2=S)cc1	25	-3	-2	-4	3
CC(C)OCCCn1c(-c2ccco2)nc2nc3ccccc3nc21	36*	-171	+	18	-24
COC(=O)[C@]12C[C@H](CC(=O)N3CCSCC3)C(=O)N(CCc3ccc(OC)c(OC)c3)C1=C[C@H](C1CCCC1)O[C@@H]2C	x	x	x	x	10
Cc1cc(O)c(C(C)C)cc1N=Cc1cc([N+](=O)[O-])ccc1O	27	-2	0	21	21
O=C(/C=C\Nc1ccccn1)c1ccc(Cl)cc1	31*	x	1	6	-9
COc1ccc(OCc2cc(C(=O)N3CCCC(O)C3)no2)c2ccccc12 (configuration not stated)	9	24	1	-12	-5
c1ccc(-c2noc(-c3cccc4ccccc34)n2)cc1	9	3	2	x	-6
COC(=O)C1=C(c2ccc(OC(F)(F)F)cc2)C[C@@H]2CC[C@H]1N2C(=O)NCCc1ccccc1	58*	x	7	16	20
SMILES	GDH-TPI inh	RecA intein inh	FBA Mtb inh	Mtb bLac sens	CCHF vOTU inh
CCC1(CC)Cc2ccccc2-c2nc(NCCO)[nH]c(=O)c21	20	3	168*	15	-170
CCOc1ccccc1C1C(C(=O)Nc2ccccc2OC)=C(C)Nc2nnnn21 (configuration not stated)	10	1	5	0	6
Cc1cc(=O)oc2cc(O)cc(O)c12	6	x	196*	x	-171
CCNc1nc2nc3ccc(C)cn3c(=O)c2cc1C(=O)NCC1CCCO1 (configuration not stated)	-3	i	+	5	-354
Cc1ccsc1/C=N/NC(=O)c1ccco1	33*	-2	-1	-1	2
COC[C@@H]1CCCN1c1ccc2c(c1)O[C@H]1CCN(C1)S2(=O)=O	x	x	x	x	9
Cc1cc(NCCOCCO)n2c(nc3ccccc32)c1C#N	11	-83	+	-3	-244
CCCc1c(Cc2cccc(F)c2)ncn1CCc1ccccc1OC	x	x	x	x	19
CCSc1nnc(NC(=O)c2c(-c3ccccc3Cl)noc2C)s1	0	2	2	73	5
COc1ccc(Cn2c(N)c(C#N)c3nc4ccccc4nc32)cc1OC	24	x	15	69	-4
CNC(=S)N(CCO)Cc1cc2cc3c(cc2[nH]c1=O)OCO3	21	0	33*	-6	-33
COC(=O)[C@]12C[C@H](CC(=O)NCC3CCCCC3)C(=O)N(CCc3ccc(OC)c(OC)c3)C1=C[C@H](COCc1ccccc1)O[C@@H]2C	x	x	x	x	15
O=[N+]([O-])c1cc(/C=N\Nc2nc(-c3ccccc3)cs2)ccc1O	34*	0	-3	36	8
CC(=O)Nc1ccc2oc(-c3ccccc3)nc2c1	-1	-2	173*	-6	-23
CC(NCc1ccco1)C(=O)N1CCCC1 (configuration not stated)	x	x	x	x	0
CCNC(=S)N/N=C(\C)c1cc2ccccc2o1	47*	1	-4	90	-6
COc1ccc(/C=N/Nc2ccccn2)cc1OC	33*	-3	0	63	5
C[C@@H]1ON(C)[C@H]2C[C@H]3c4cc(N5CCCCC5)ccc4CCN3C[C@@H]12	x	x	x	x	-7
CC(C)CN1C(=O)C[C@]2(C(=O)N(C)c3ccc(NC(=O)c4cc(F)ccc4F)cc32)C1c1ccccc1 (some centres not stated)	x	x	x	x	1
COc1ccc(-c2nnc(SCC(=O)Nc3cccc4ccccc34)n2Cc2ccco2)cc1	x	x	x	x	12
C[C@H]1CN(C(=O)OC(C)(C)C)CCN1c1ccc(N2CCS(=O)(=O)CC2)c(C#N)c1	x	x	x	x	9
Cc1c(CC(=O)NCC(=O)O)c(=O)oc2cc3oc4c(c3cc12)CCCC4	5	0	3	10	-1
CCNc1cc2oc(=O)c(CN3CCOCC3)c(C)c2cc1C	20	x	+	-9	-175
COc1ccc(-c2cc(-c3ccco3)[nH]c(=O)c2C#N)cc1	22	-13	123*	-4	-30
CS(=O)(=O)c1ccc(OC[C@@H](O)CN2CCC(C(O)(c3ccccc3)c3ccccc3)CC2)cc1	x	x	x	x	-8
Cc1ccc(-c2cc(C(=O)O)c3sc(N4CCCCC4)nc3n2)cc1	14	-24	163*	3	-173
CC(=O)N1CCc2cc(S(=O)(=O)NCCC(=O)N(C)C3CCCCC3)ccc21	x	x	x	x	-1
